Experimental data reported in PubChem BioAssay AID1851 (National Center for Advancing Translational Sciences (NCATS), 2009).
Values joined by “and” are separate entries in the source; they are usually repeats but may differ in a detail not shown here. Equal values may be shown once. The campaign covered roughly 16,000 compounds. About 5,100 (32%) were called active. About 25% were inconclusive and are not listed. The list shows a part of the results. Unmarked numbers belong to inactive results. Calls come from the whole dose curve; as a rule, active = well fitted curve in the direction sought with a large enough effect; inconclusive = small, poorly fitted or top-dose-only effect, or effect the other way; inactive = no such curve, though single readings can be large or run the other way. Square brackets hold non-standard residues; d marks the D form. Peptide text beside a SMILES is read from it.

molecular target: Cytochrome P450 3A4 (Homo sapiens) (UniProt P08684); assay: Cytochrome panel assay with activity outcomes; settings: recombinant CYP, pro-luciferin dealkylation, luminescence, p450-cyp3a4; series mostly up to 57.1 µM; activity, negative = inhibition: at the top concentration
Sequence (P08684 whole entry, looked up): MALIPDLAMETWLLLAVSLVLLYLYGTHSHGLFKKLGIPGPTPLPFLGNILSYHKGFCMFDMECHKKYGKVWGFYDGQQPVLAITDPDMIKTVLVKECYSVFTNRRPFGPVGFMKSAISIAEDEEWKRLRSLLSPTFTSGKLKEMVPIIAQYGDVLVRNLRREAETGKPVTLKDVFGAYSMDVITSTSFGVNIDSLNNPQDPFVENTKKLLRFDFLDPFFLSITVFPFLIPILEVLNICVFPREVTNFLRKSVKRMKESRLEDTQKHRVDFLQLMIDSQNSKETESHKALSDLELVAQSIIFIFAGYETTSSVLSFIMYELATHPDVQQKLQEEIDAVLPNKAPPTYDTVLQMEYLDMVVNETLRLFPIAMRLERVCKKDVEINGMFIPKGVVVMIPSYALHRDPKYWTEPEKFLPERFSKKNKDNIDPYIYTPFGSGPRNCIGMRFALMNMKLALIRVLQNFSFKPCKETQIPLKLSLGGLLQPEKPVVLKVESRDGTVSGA
% is set by controls: 0 for no effect and ±100 for the full control effect.

| SMILES | activity, negative = inhibition | AC50 |
| --- | --- | --- |
| CC(C)CCNC1=NCCCCC1 | -3.64% |  |
| C=CCSc1nnc(-c2cc3c(C(F)(F)F)nn(C)c3s2)n1C |  | 8.91 µM (active) |
| Cc1ccc(-c2cccc(OC(=O)c3ccccc3F)c2)cc1 | -10.7% |  |
| CS(=O)(=O)Nc1cccc(-c2ccc3ncnc(NCc4cccnc4)c3c2)c1 |  | 0.398 µM (active) |
| O=[N+]([O-])c1cccc(-c2nc(-c3cccs3)c(-c3cccs3)[nH]2)c1 |  | 12.6 µM (active) |
| O=C(c1cccc(F)c1)N1CCC[C@@]2(CCN(c3ccncc3)C2)C1 |  | 0.316 µM (active) |
| Brc1cc2c(cc1/C=N/Nc1nc(N3CCCC3)nc(N3CCOCC3)n1)OCO2 |  | 2.82 µM (active) |
| CC(C)/C(=N/[N+](C)(C)C)c1ccccc1 | -14.9% [at 11.4 µM] |  |
| NCC(=O)N[C@H](CO)C(=O)O (H-Gly-[dS]-OH) | -9.24% [at 11.4 µM] |  |
| O=C(O)c1c2ccccc2cc2ccccc12 | 0.0487% |  |
| CC(C)OCCCn1c(=S)[nH]c2ncccc2c1=O | -15.3% |  |
| O=c1cnc2cnc(N3CCNCC3)nc2n1Cc1ccc(F)cc1 |  | 7.94 µM (active) |
| CC(C)(C)c1ccc(CN(Cc2ccco2)Cc2nnnn2C2CCCC2)cc1 |  | 1.41 µM (active) |
| C(=N/Nc1nnc2c(n1)[nH]c1ccccc12)/c1cccnc1 |  | 3.98 µM (active) |
| Cc1noc(C)c1-c1ccc2ncnc(NCCN3CCOCC3)c2c1 |  | 12.6 µM (active) |
| Cc1ccccc1S(=O)(=O)Oc1ccccc1C(=O)Oc1ccccc1 | -12.1% [at 2.29 µM] |  |
| COC(=O)[C@@H]1[C@@H]2C[C@H]3c4[nH]c5ccccc5c4CCN3C[C@@H]2CC[C@@H]1OS(=O)(=O)O | 0.48% [at 11.4 µM] |  |
| CC1(C)Oc2cc(N)c([N+](=O)[O-])cc2O1 | -22% |  |
| CNc1c2c(nn1C)CCCC2 | 2.07% |  |
| Fc1ccc(C(OCCCc2cnc[nH]2)c2ccc(F)cc2)cc1 |  | 0.794 µM (active) |
| O=C(CSCC(=O)OCn1nnc2ccccc2c1=O)Nc1ccc(Cl)cc1 |  | 22.4 µM (active) |
| O=C(Nc1ccc(S(=O)(=O)N2CCCC2)cc1)c1ccc(CN2CCOCC2)cc1 | -3.74% [at 2.29 µM] |  |
| CC(C)(C)N1C(=O)[C@H]2[C@H]3[C@H](O)[C@H](O)C/C(=N/NC(=O)OCc4ccccc4)[C@H]3CC[C@@H]2C1=O | -22.6% [at 11.4 µM] |  |
| CC(=O)N1CCN(C)CC1 | -10.7% |  |

| SMILES | activity, negative = inhibition | AC50 |
| --- | --- | --- |
| CCCc1nnc(NC(=O)C(CC)OC(=O)c2cc(C)nc3ccccc23)s1 (stereo unspecified) |  | 12.6 µM (active) |
| O=C(O)[C@@H](c1ccccc1)[C@@H](C(=O)O)c1ccccc1 | -6.94% [at 11.4 µM] |  |
| O=C(N/N=C/c1c[nH]c2ccccc12)c1cc(-c2ccc(-c3ccccc3)cc2)n[nH]1 | -5.85% [at 2.29 µM] |  |
| N[C@H](CCCC(=O)O)C(=O)O | -2.17% |  |
| N#C/C(=C\c1ccc(N2CCCC2)c([N+](=O)[O-])c1)c1nc2ccccc2[nH]1 |  | 1.58 µM (active) |
| CN(c1ccccc1)c1nc(-n2ccnc2)nc(-n2ccnc2)n1 |  | 0.891 µM (active) |
| O=C1C[C@@H](O)[C@@H](O)[C@H]2[C@@H]3C(=O)N(c4cccc(Oc5ccccc5)c4)C(=O)[C@@H]3CC[C@H]12 | -19.7% [at 11.4 µM] and -7.2% [at 11.4 µM] |  |
| CC(=O)COC(=O)CCc1nc2ccccc2[nH]c1=O | 10.3% |  |
| CCOC(=O)CNC(=O)c1cccnc1 | 4.45% [at 11.4 µM] |  |
| COC(=O)[C@@]1(Cc2ccccc2)[C@H]2c3cc(C(=O)N4CCCC4)n(Cc4cc(F)cc5c4OCOC5)c3C[C@H]2CN1C(=O)c1ccccc1 |  | 3.98 µM (active) |
| COc1ccccc1-c1ccc2ncnc(N3CCOCC3)c2c1 |  | 6.31 µM (active) |
| CCSc1nnc(NC(=O)CSc2nc3c(cc2C#N)CCCC3)s1 |  | 10 µM (active) |
| Cc1cc(O)c(C(C)C)cc1N=Cc1ccccc1O |  | 3.16 µM (active) |
| CC(C)CN1CCCC2(CCN(C(=O)c3cnccn3)CC2)C1 |  | 25.1 µM (active) |
| CC(C)OC(=O)/C(=C\c1ccc2c(c1)c1ccccc1n2C)NC(=O)c1ccccc1 |  | 1.12 µM (active) |
| Cc1nc2ccccn2c1/C(O)=C1\C(=O)C(=O)N(CCCn2ccnc2)C1c1ccncc1 (stereo unspecified) |  | 11.2 µM (active) |
| CN1CCN(/C=N/C2=C(C#N)C(c3ccccc3)C3=C(CC(C)(C)CC3=O)O2)CC1 (stereo unspecified) | 1.82% [at 2.29 µM] |  |
| CCn1c(CCCc2nc3c([nH]2)c(=O)n(C)c(=O)n3C)nc2c1c(=O)n(C)c(=O)n2C | -26.8% [at 11.4 µM] |  |
| O=C1OCc2cccc3cccc1c23 | 10.8% |  |
| O=C1CCC(c2ccc(-n3ccnc3)cc2)=NN1 |  | 1.58 µM (active) |
| Cc1nc(SCC(=O)Nc2ccc3c(c2)OCCO3)c2oc3ccccc3c2n1 |  | 7.94 µM (active) |
| Cc1ccc(=O)n(-c2ccccc2)c1 | -17.9% |  |
| O=C(CN1CCN(S(=O)(=O)c2ccc(Cl)cc2)CC1)Nc1ccc2c(c1)OCO2 |  | 1 µM (active) |
| C1CCc2c(nc3nnnn3c2NC2CCCC2)C1 | -17.9% |  |

| SMILES | activity, negative = inhibition | AC50 |
| --- | --- | --- |
| CCCC[C@H]1C[C@@H]1[C@@H]1N(P(=O)(c2ccccc2)c2ccccc2)C[C@@](O)(c2ccccc2)CC12CC2 |  | 2 µM (active) |
| Cc1ccc(C(=O)COC(=O)c2ccc3c(c2)C(=O)N(c2cccc4ncccc24)C3=O)cc1C |  | 1.26 µM (active) |
| Cc1noc(C)c1-c1cc(Nc2ccccc2)ncn1 | -41.5% |  |
| CSc1nc(NC2CCCC2)c([N+](=O)[O-])c(NC2CCCC2)n1 | -23.7% |  |
| COc1ccccc1NC(=O)Cn1nnc(-c2ccccc2NC(=O)c2cc3ccccc3oc2=O)n1 |  | 3.55 µM (active) |
| C[C@]1(c2ccccc2)OC(C(=O)O)=CC1=O | -9.78% |  |
| CCOc1ccc(N2CC(C(=O)NCc3cccc(C)c3)CC2=O)cc1 (stereo unspecified) |  | 7.94 µM (active) |
| COc1ccc(Cl)cc1NC(=O)NCCCl | -28.3% |  |
| Cc1ccccc1-n1nc2c(c1NC(=O)c1ccc(S(=O)(=O)N(C)C)cc1)CSC2 |  | 14.1 µM (active) |
| CN1CCN(CCc2ccc(Cl)c(Cl)c2)CC1 | -3.98% |  |
| O=C(c1ccc2nc3ccc(Cl)cc3c(=O)n2c1)N1CCOCC1 | 2.72% |  |
| CCOc1cc(C#N)c(NC(=O)c2cccnc2)cc1OCC |  | 12.6 µM (active) |
| COc1ccc(C(=O)O/N=C/c2ccc(S(=O)c3ccc(Cl)cc3)nc2)cc1 (stereo unspecified) | 7.76% |  |
| COc1ccc(O[C@H]2C=C[C@@H](c3ccccc3)O[C@@H]2CO/N=C(\C)CCN2CCCc3nc(C)c(C)cc32)cc1 |  | 3.16 µM (active) |
| CCOC(=O)c1c(NC(=O)Cn2nc([N+](=O)[O-])c(Br)c2C)sc2c1CCC(C)C2 (stereo unspecified) | -21.8% [at 2.29 µM] |  |
| COCCn1c(=O)c(-c2cc(F)cc(F)c2)nc2cnc(OC)nc21 |  | 15.8 µM (active) |
| CCC(=O)Nc1ncnc2ncn(C(=O)CC)c12 | -6.29% [at 11.4 µM] |  |
| Cc1cnc(C(=O)OCC(=O)NC(C)C)cn1 | -1.72% [at 2.29 µM] |  |
| O=S(=O)(c1ccccc1S(=O)(=O)N1CCCCC1)N1CCCCC1 |  | 8.91 µM (active) |
| CC12CC(NC(=O)N1c1cccc(C(=O)NCc3ccccc3)c1)c1ccccc1O2 (stereo unspecified) |  | inactive |
| O=c1cnc2cnc(Oc3ccccc3)nc2n1CCc1ccccc1 | -22.3% |  |
| Cc1cc2nc([C@H](C)C(=O)c3ccc(Cl)cc3)c(=O)[nH]c2cc1C | -25.9% [at 11.4 µM] |  |
| CC1(C)CC2(CC(c3cccs3)c3cc(Cl)c(O)cc3O2)NC(=S)N1 (stereo unspecified) | -22.1% [at 2.29 µM] |  |
| O=C(NNC(=O)c1sc2ccccc2c1Cl)Nc1ccc(Cl)cc1 |  | 12.6 µM (active) |

| SMILES | activity, negative = inhibition | AC50 |
| --- | --- | --- |
| COCCN1C(=O)C(=O)/C(=C(/O)c2cccc(OC)c2)C1c1ccc(C)o1 (stereo unspecified) |  | inactive |
| CCOC(=O)C1=NNC2(c3ccc(Cl)cc3)C(=O)N(c3cc(C)cc(C)c3)C(=O)C12 (stereo unspecified) |  | 2.24 µM (active) |
| c1ccc(CCNCc2ccco2)nc1 | -15.3% [at 11.4 µM] |  |
| CCC(=O)Nc1ccc(C(=O)OCC(=O)c2ccc(C)c([N+](=O)[O-])c2)cc1 |  | 7.94 µM (active) |
| CS(=O)(=O)N1N=C(c2ccc(Br)cc2)CC1c1ccc2c(c1)OCO2 (stereo unspecified) |  | 1.78 µM (active) |
| COc1cccc(Cn2c(=O)c(CCc3ccccc3)nc3cnc(OC)nc32)c1 |  | 2.51 µM (active) |
| CNC(=O)CCc1nc(-c2ccc(C(C)(C)C)cc2)no1 | -15.1% |  |
| COC(=O)c1sc2ncccc2c1OCc1c(Cl)cccc1Cl | -24.4% [at 11.4 µM] |  |
| CSc1nc(Cl)cc(N(CCO)CCO)n1 |  | inactive |
| Cc1ccccc1C(=O)NNC(=O)c1ccoc1C |  | inactive |
| COc1cccc(Cn2c(=O)c(CCc3ccccc3)nc3cncnc32)c1 |  | 2.51 µM (active) |
| O=C(CCN1CCCCC1)N1CCc2c([nH]c3ccccc23)[C@H]1c1cccnc1 | -11.2% [at 11.4 µM] |  |
| CC(C)NC(=O)N1CCN(c2ccncc2S(=O)(=O)N2CCOCC2)CC1 | -21.8% [at 2.29 µM] |  |
| O=C(O)c1ccc2c(c1)C(=O)N(C(Cc1ccc(O)cc1)C(=O)O)C2=O (stereo unspecified) | 5.23% |  |
| Cc1ccc(OCC(=O)NNC(=O)CCc2ccccc2)cc1 | -11.1% |  |
| CN(C)c1ccc2nc3c(C(=O)O)cc(=O)c(O)c-3oc2c1 | -10.3% [at 11.4 µM] |  |
| O=[N+]([O-])c1cccc2c(Br)[nH]nc12 |  | 12.6 µM (active) |
| CCS(=O)(=O)c1ccc2c(c1)N(S(C)(=O)=O)CC(C(=O)NCCOC)O2 (stereo unspecified) | -7.69% |  |
| CC[C@@H]1CC(=O)N(SC[C@H](N)C(=O)O)C1=O | -4.06% [at 11.4 µM] |  |
| NS(=O)(=O)c1cc(C(=O)O)c(O)c2ccccc12 | -3.6% [at 11.4 µM] |  |
| COCCn1c(=O)c(-c2cccc(C#N)c2)nc2cnc(N3CCN(C)CC3)nc21 | 10.2% |  |
| CCn1c(=O)cc(OCC(=O)Nc2cccnc2)c2ccccc21 |  | 7.08 µM (active) |
| O=C(Oc1ccccc1N1C(=O)C2CCCCC2C1=O)c1ccccc1 (stereo unspecified) | -1.02% [at 2.29 µM] |  |
| COc1ccc(Oc2ncc3nc(-c4ccc(F)cc4)c(=O)n(Cc4cccs4)c3n2)cc1 |  | 15.8 µM (active) |
